# From PubChem BioAssay
# The source made the active and inactive calls. No rule for the calls is given here.
# Legend:
# [1] = kinase inhibitors against Plasmodium liver-stage infection, cell-based, known kinase inhibitor set, luminescence, hepatoma host viability (AID 624392); conditions: Plasmodium liver stage in hepatoma cells, luciferase luminescence, concentration not given here; liver cell % of control: measured here: host liver cell viability; parasite % of control: stronger effect = lower value;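 also: infected cells incubated roughly two days before readout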
# [2] = modulators of glucocorticoid suppression of NF-kB, cell-based, luciferase, IL-1B stimulus, dexamethasone (AID 624486); conditions: NF-kB luciferase reporter, IL-1B + dexamethasone, luminescence; percent of negative control (+Dex): actives lie on both sides, concentration not given here; z-score: measured here: IL-1B alone, no Dex;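 as to percent of negative control (+Dex): 100% = mean signal of vehicle control wells on the plate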
# [3] = target: Cellular tumor antigen p53 (Homo sapiens) (UniProt P04637); test: kinase inhibitors altering GFP-p53 stability in HPV16-positive cells, imaging, known kinase inhibitor set, EGFP/DsRed ratio (AID 1053116); conditions: stronger effect = higher value; EGFP object count: measured here: GFP-p53 positive objects count;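 also: cells exposed to compounds for 24 h at 37 °C before reading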
# Cellular tumor antigen p53 (Homo sapiens), sequence (P04637 whole entry, looked up): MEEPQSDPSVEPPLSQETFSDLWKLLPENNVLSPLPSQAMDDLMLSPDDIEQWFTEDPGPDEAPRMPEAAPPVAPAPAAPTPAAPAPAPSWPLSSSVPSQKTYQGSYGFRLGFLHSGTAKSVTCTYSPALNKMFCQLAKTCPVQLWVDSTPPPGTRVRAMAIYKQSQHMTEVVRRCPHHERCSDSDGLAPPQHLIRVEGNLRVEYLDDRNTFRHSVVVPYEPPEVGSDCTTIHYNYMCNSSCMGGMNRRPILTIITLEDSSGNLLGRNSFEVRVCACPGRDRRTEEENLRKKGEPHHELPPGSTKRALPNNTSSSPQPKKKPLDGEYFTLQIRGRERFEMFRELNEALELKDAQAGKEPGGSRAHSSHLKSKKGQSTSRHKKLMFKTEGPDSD
# [4] = IRF3 reporter activation in THP-1 macrophages, cell-based, PMA-stimulated THP-1, luminescence (AID 1053176); conditions: PMA-differentiated THP-1, IRF3 reporter luminescence; stronger effect = higher value
SMILES,liver cell % of control [1],parasite % of control [1],percent of negative control (+Dex) [2],z-score [2],EGFP object count [3],EGFP/DsRed ratio [3],fraction signal [4]
N#Cc1c(C(=O)c2ccccc2)cnn1-c1ccccc1,104%,56.2% (inactive),106% (inactive),1.11,7,0.125 (inactive),-0.007 (inactive)
COc1cc(F)c(F)cc1C(=O)c1cnc(NC2CCN(S(C)(=O)=O)CC2)nc1N,107%,392% (inactive),79% (inactive),-1.08,1,0.11 (inactive),-0.003 (inactive)
COc1cc(F)c(F)c(F)c1C(=O)c1cnc(NC2CCN(S(C)(=O)=O)CC2)nc1N,92.2%,450% (inactive),122% (inactive),0.18,3,0.21 (inactive),-0.0095 (inactive)
Cn1c(=O)c(Oc2ccc(F)cc2F)cc2cnc(NCCS(C)(=O)=O)nc21,117%,60.7% (inactive),101% (inactive),0.95,1,0.00515 (inactive),0.0015 (inactive)
CN1CCN(CC#Cc2cccc(C(=O)c3cnn(-c4ccc(F)cc4)c3N)c2)CC1,96.5%,46.3% (inactive),104% (inactive),0.495,3.5,0.0523 (inactive),0.0015 (inactive)
O=c1c(Oc2ccc(F)cc2F)cc2cnc(NC3CCOCC3)nc2n1C1CCS(=O)(=O)CC1,120%,83.4% (inactive),97% (inactive),-0.26,3,0.101 (inactive),-0.0075 (inactive)
O=[N+]([O-])c1ccc2c(c1)C(c1ccccc1Cl)=Nc1c(n[nH]c1-c1cccnc1)N2,237%,4.98% (inactive),102% (inactive),-0.45,8,0.194 (inactive),0.01 (inactive)
O=C1NC(=NCCc2ccccc2F)SC1=Cc1ccc2ncccc2c1,108%,44.4% (inactive),99% (inactive),0.18,12.5,0.349 (inactive),-0.0025 (inactive)
Cn1cc(C2=C(c3c4n(c5ccccc35)CC(CN)C4)C(=O)NC2=O)c2ccccc21 (stereo not given),97.6%,48.9% (inactive),100% (inactive),-0.23,6.5,0.00726 (inactive),-0.005 (inactive)
Cn1cc(C2=C(c3cn(-c4ccccc4)c4ccccc34)C(=O)NC2=O)c2ccccc21,108%,63.3% (inactive),99% (inactive),0.65,3,0.0255 (inactive),0.01 (inactive)
Cn1cc(C2=C(c3cn(CCSC(=N)N)c4ccccc34)C(=O)NC2=O)c2ccccc21,92.2%,26.4% (inactive),96.5% (inactive),0.445,2.5,0.00335 (inactive),-0.018 (inactive)
O=C1NC(=NCc2ccccc2Br)SC1=Cc1ccc2ncccc2c1,130%,32.9% (inactive),85.5% (inactive),-0.56,8,0.253 (inactive),-0.0095 (inactive)
Cn1cc(C2=C(c3cccnc3)C(=O)NC2=O)c2ccccc21,312%,2% (active),110% (inactive),-1.34,8.5,0.135 (inactive),-0.005 (inactive)
CC(=O)NC(Cc1ccc(OP(=O)(O)O)cc1)C(=O)NC1CCC(=O)N2CCCC(C(=O)Nc3cccc4ccccc34)N2C1=O (stereo not given),103%,47% (inactive),104% (inactive),0.475,6.5,0.135 (inactive),-0.007 (inactive)
Cn1c(=O)c(Oc2ccccc2F)cc2cnc(NC3CCOCC3)nc21,116%,49.5% (inactive),107% (inactive),0.09,7,0.313 (inactive),0.001 (inactive)
N=C1N=C(N)C(=Cc2ccc3ncccc3c2)S1,121%,61.8% (inactive),98.5% (inactive),1.46,3.5,0.171 (inactive),0.006 (inactive)
Cn1cc(C2=C(c3c(S(C)=O)n(C)c4ccccc34)C(=O)NC2=O)c2ccccc21 (stereo not given),123%,78.6% (inactive),97.5% (inactive),0.295,5,0.591 (inactive),-0.003 (inactive)
COc1cccc(C2=C(c3cn(C)c4cc(C)ccc34)C(=O)NC2=O)c1,112%,29% (inactive),98.5% (inactive),-1.5,24,0.336 (inactive),-0.005 (inactive)
COc1ccccc1CN=C1NC(=O)C(=Cc2ccc3ncccc3c2)S1,98.9%,28.1% (inactive),91.5% (inactive),-0.71,4.5,0.187 (inactive),-0.0025 (inactive)
Nc1c(C(=O)c2cccc(-c3cccnc3)c2)cnn1-c1ccc(F)cc1,219%,7.92% (inactive),111% (inactive),0.475,3,0.0451 (inactive),-0.005 (inactive)
